SW480 rerep: A quantitative high throughput screen for small molecules that induce DNA re-replication in SW480 colon adenocarcinoma cells. SW480 DNA re-replication, Hoechst DNA content imaging, 48 h. AID 624297, 2012. 1.8% of 340,000 active. Potency, µM (highest dose often 46.1 µM), for the others: top-dose re-replication activation, most hits filed as activators; further: % of control where 0% means no effect; nearly all actives have a fitted effect of over 55% in size
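Per well, 250 cells were exposed to pinned compound for 48 hr. Nuclear DNA was visualised with Hoechst (40 min, 37 C) and total object intensity recorded by fluorescence scanning.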
ELG1 DNA repair: qHTS screen for small molecules that inhibit ELG1-dependent DNA repair in human embryonic kidney (HEK293T) cells expressing luciferase-tagged ELG1 | HEK293T ELG1-luciferase reporter, luminescence, 16 h; DNA damage induced by 5-fluorouridine | Potency, µM (titrated, usually from 46.1 µM), without a hit: at the highest dose activity change, negative = inhibition, hits mostly inhibitors | 2.3% of 330,000 active | AID 504467, 2011; further: on the % scale 0 is the no-effect control and ±100 the full control effect; nearly all actives have a fitted effect of over 55% in size
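Reporter activity after DNA damage by 5-fluorouridine is monitored. Compound-treated cells incubate 16 hr at 37 °C, then ONE-Glo is added for 30 min before luminescence reading.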
KB-V1 MDR tox: qHTS assay for MDR1-selective chemotherapeutics: Primary screen using the drug-selected MDR subline cells KB-V1; AID 1347076, 2019; 3.4% of 400,000 active; KB-V1 MDR cells viability, CellTiter-Glo, 72 h; Potency, µM (top dose mostly 46.1 µM), hits mostly cytotoxic; further: on the % scale 0 is the no-effect control and ±100 the full control effect; nearly all actives have a fitted effect of over 60% in size
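Luminescent ATP read-out (CellTiter-Glo, 10 min) measures survival of drug-selected KB-V1 MDR cells after 72 h, 37 degrees C compound exposure. Medium: phenol-red-free DMEM, 10% FBS. Values from fitted concentration-response curves.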
MCF10A rerep: A quantitative high throughput screen for small molecules that induce DNA re-replication in MCF 10a normal breast cells; MCF 10A DNA re-replication, Hoechst nuclear intensity, 48 h; Potency, µM (series often up to 46.1 µM), without a hit: top-dose activity, positive = re-replication, most hits filed as activators; 2.9% of 350,000 active; further: % of control where 0% means no effect; nearly all actives have a fitted effect of over 50% in size
KB-3-1 tox: qHTS assay for MDR1-selective chemotherapeutics: Primary screen using the parental adenocarcinoma cell KB-3-1. 1.4% of 400,000 active. KB-3-1 viability, CellTiter-Glo ATP luminescence, 72 h. Potency, µM (doses to about 46.1 µM), most hits filed as cytotoxic; further: on the % scale 0 is the no-effect control and ±100 the full control effect; nearly all actives have a fitted effect of over 60% in size
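Cells are dispensed, compounds pinned in, plates held at 37 °C for 72 h, then CellTiter-Glo is added and luminescence read after 10 minutes. Cell line: parental KB-3-1 in phenol-red-free DMEM, 10% FBS.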
An asterisk follows results filed as active; i = inactive; u = inconclusive; x = not tested or not shown. This is a sample that favours compounds with a hit; in the whole collection about 8.2% have one here. The call rests on the fitted dose curve; in most records, active means well fitted curve in the direction sought with a large enough effect; inconclusive means small, poorly fitted or top-dose-only effect, or another doubt; inactive means no such curve, though single readings can be large; an effect the other way counts as inactive or inconclusive. Potency means the concentration at half of the fitted maximal effect.

SMILES	SW480 rerep	ELG1 DNA repair	KB-V1 MDR tox	MCF10A rerep	KB-3-1 tox
O=C(N/N=C/c1ccc([N+](=O)[O-])cc1)c1ccc(NS(=O)(=O)c2cccs2)cc1	-9%	-11%	i	-2%	i
O=C(NCC1CCOCC1)c1cc(COc2cccc(C(F)(F)F)c2)on1	-8%	16µM*	i	14%	i
Cc1ccc(S(=O)(=O)N2CCN(C(=O)Cn3cnc4c3c(=O)n(C)c(=O)n4C)CC2)cc1C	-18%	u	i	16%	i
O=C(COC(=O)c1cc(S(=O)(=O)N2CCCCC2)ccc1N1CCOCC1)c1ccccc1	5%	-27%	21µM*	0%	i
Cc1ccc(C(=O)Nc2sc3c(c2C(=O)O)CCCC3)o1	3%	u	u	0%	u
COc1ccccc1C(CCNCc1ccc(N(C)C)cc1)c1ccc(OC(C)C)cc1 (stereo unspecified)	u	-5%	i	17%	u
O=C(CN1CCN(Cc2ccccc2)CC1)NCc1ccccc1Cl	-3%	-1%	i	4%	i
COCCCNc1oc(-c2cccs2)nc1S(=O)(=O)c1ccc(C)cc1	-2%	u	15µM*	-6%	i
O=C1c2ccccc2-c2cccc(C(=O)N3CCCCCC3)c21	12%	-1%	i	u	i
CC(=O)Nc1ccc(NC(=O)C2Cc3c(-c4cccc(NC(C)=O)c4)ccnc3O2)cc1 (stereo unspecified)	x	x	i	x	i
CC(C)(C)c1cc2nc(NCCOc3ccccc3)ccn2n1	x	x	i	x	i
COc1ccccc1/C=C/CN1CCC(Oc2cc(C(=O)NC3CC3)ccc2OC)CC1	-8%	7%	i	7%	i
Oc1ccc(/C=N/Nc2nc(-c3cccnc3)nc3ccccc23)c(O)c1	u	16µM*	i	u	i
CCCn1c2ccccc2c2nnc(SC(CC)C(=O)Nc3cc(C)on3)nc21 (stereo unspecified)	3%	23µM*	i	7%	i
On1c(-c2ccc(Cl)cc2)nc2ccccc21	-8%	28%	i	-6%	i
Nc1c(C(=O)c2ccc(F)cc2)oc2ccccc12	16%	u	i	7.3µM*	u
Cc1cc(C(=O)CSc2nnc(NCc3ccccc3)s2)c(C)n1C	u	-35%	u	u	u
COc1ccc(C(=O)NCC2CCCCC2)cc1S(=O)(=O)N1CCOCC1	-5%	-4%	u	-40%	i
CCCCN(CCCC)CC(O)CN(c1cc([N+](=O)[O-])ccc1OC)S(=O)(=O)c1ccccc1 (stereo unspecified)	u	5%	2.6µM*	13%	u
O=C(NCc1ccco1)c1cc2ccc(O)cc2oc1=O	u	u	i	5.8µM*	u
COC(=O)c1ccc(NC(=O)c2ccc[n+]([O-])c2)cc1	2%	7%	i	12%	i
Cc1ccc(N2C(=O)c3cccc4c(N)ccc(c34)C2=O)c2cccnc12	u	u	0.58µM*	u	u
O=S(=O)(c1ccc2c(c1)C(=NO)c1cc(S(=O)(=O)N3CCCCC3)ccc1-2)N1CCCCC1	12µM*	u	5.2µM*	2.1µM*	1.2µM*
COc1ccc(CN(C(=S)Nc2ccccc2)C2CC(=O)N(c3ccccc3)C2=O)cc1 (stereo unspecified)	-1%	u	4.6µM*	u	i
O=C(NCCCCNCCCNC(=O)c1ccccc1)c1ccccc1	-36%	4%	i	-6%	i
SMILES	SW480 rerep	ELG1 DNA repair	KB-V1 MDR tox	MCF10A rerep	KB-3-1 tox
O=C(NNc1cc(N2CCOCC2)nc(N2CCOCC2)n1)c1ccc(Cl)c(Cl)c1	107%	-3%	12µM*	-44%	i
CS/C(N)=N/N=C/c1cc(Br)cc(Br)c1O	u	1%	u	u	i
CSc1ccc(/C=C2\C=C(C(O)c3ccc(SC)cc3)c3ccccc32)cc1 (stereo unspecified)	x	x	u	x	16µM*
CCOC(=O)C(CCc1ccccc1)NC(C)C(=O)N1Cc2cc(OC)c(OC)cc2CC1C(=O)O (stereo unspecified)	2%	x	x	12%	x
OCCNCc1cc(Br)ccc1OCc1ccc(Cl)cc1Cl	u	-26%	15µM*	u	u
CCCc1nc2ccc(NC(=O)NCCC(=O)OCC)cc2c(=O)n1Cc1ccc(Cl)cc1	6%	21µM*	u	9%	i
CCN(c1ccccc1)c1nc2nonc2nc1NCCO	-6%	12%	i	0%	i
Oc1c(C(Nc2ccccn2)c2ccccc2)cc(Cl)c2cccnc12 (stereo unspecified)	x	x	i	x	u
Cc1cccc(N(CC(=O)NC(C)c2ccccc2)S(=O)(=O)c2ccccc2)c1C (stereo unspecified)	x	x	u	x	18µM*
O=C(Nc1c(C(=O)c2ccccc2)oc2ccccc12)c1ccc(F)cc1	x	x	i	x	i
CCSc1nc(N)c(C#N)c(-c2ccccc2Cl)c1C#N	-12%	u	21µM*	u	i
Cc1cn(C(=O)c2ccccc2)c(=S)n1-c1ccc(Br)cc1	19%	-11%	15µM*	u	i
CN(C)S(=O)(=O)c1ccc(C(=O)Oc2cc(=O)[nH]c3ccccc23)cc1	4%	12%	i	6.5µM*	i
COc1ccc(-c2cnc3c(NC=O)cc(-c4ccc(F)cc4)cn23)cc1OC	x	x	u	x	0.21µM*
CCc1nc(CN2CCN(c3cc(C(F)(F)F)ccn3)CC2)c(C)[nH]1	-19%	7.3µM*	i	20%	i
Cc1ccc(NC(=O)c2ccccc2F)cc1S(=O)(=O)N1CCCCCC1	1%	u	u	-1%	i
COc1ccccc1C(C)NC(=O)CCC(=O)N1CCN(S(=O)(=O)c2ccc(Cl)cc2)CC1 (stereo unspecified)	8%	x	18µM*	4%	u
COC(=O)[C@@H]1Cc2c([nH]c3ccccc23)C(C)(C)N1C(=O)CCl	6.5µM*	u	u	18µM*	u
